Laboratory results from PubChem BioAssay.
The source made the active and inactive calls.

How the values were obtained:
[1] = biological target: Albumin (Bos taurus) (UniProt P02769); assay: compounds binding labelled BSA control protein – biochemical, small-molecule microarray, Alexa647 label, 635/667 nm fluorescence, artefact control for SMM control protein annotation, profiling panel (AID 1118); conditions: BSA-A647 binding, fluorescence 635 nm, higher = more signal;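 further: score merges 667 nm emission intensity and signal-to-noise per printed compound spot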
[2] = probe aXIP binding to arrayed compounds – biochemical, NeuroSMM set, 635/667 nm fluorescence, primary screen (AID 1119); conditions: small-molecule microarray, higher = more signal, called active from +8 up or from −8 down;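 further: probe is the protein aXip251-270 applied at 1 µg/mL to compound-printed slides; binding of probe to printed compounds measured as 667 nm fluorescence plus signal to noise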
[3] = probe aNOTCH3 binding on compound microarray – biochemical, small-molecule microarray, 635/667 nm fluorescence, primary screen (AID 1120); conditions: higher = more signal;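 further: probe is a biotin-tagged antibody raised against NOTCH3 rather than NOTCH3 protein; score merges spot fluorescence near 667 nm with spot signal to noise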
[4] = probe aNOTCH2 binding on compound microarray – biochemical, small-molecule microarray, 635/667 nm fluorescence, primary screen (AID 1121); conditions: higher = more signal;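 further: score merges feature fluorescence read at 667 nm with its signal to noise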
[5] = biological target: Carbonic anhydrase 2 (Homo sapiens) (UniProt P00918); assay: compounds binding carbonic anhydrase 2 – biochemical, small-molecule microarray, Alexa647-labelled CAII, profiling panel (AID 1122); conditions: CAII-A647 binding fluorescence, higher = more signal
[6] = COS7 lysate on small-molecule microarray, probe aHis, 635 nm (AID 1123); conditions: COS7 cell lysate, fluorescence, higher = more signal;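 further: z-score combines 667nm fluorescence intensity with signal-to-noise per printed compound spot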
[7] = probe aLAP1 signal on lysate-treated microarray – cell lysate, small-molecule microarray, COS7 lysate, primary screen (AID 1124); conditions: probe aLAP1, fluorescence, higher = more signal;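 further: lysate comes from COS7 cells expressing LAP1 and is applied at 0.3 µg/mL; score merges spot fluorescence near 667 nm with signal-to-noise over triplicate slides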
[8] = test system: Sam68 (KHDRBS1); assay: compounds binding KHDRBS1 protein – biochemical, small-molecule microarray, 635 nm fluorescence, primary screen (AID 1125); conditions: higher = more signal;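 further: score merges 667 nm channel intensity with signal to noise over triplicate slides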
[9] = test system: Chordin-like protein 2 (CHRDL2); assay: compounds binding chordin-like 2 – biochemical, small-molecule microarray, 635 nm fluorescence, primary screen (AID 1126); conditions: fluorescence 635 nm, higher = more signal;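 further: printed compound slides probed with Chrdl2 protein at 4 µg/mL for 1 h at 4 C; score merges 667 nm emission intensity with signal to noise over three replicate slides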
[10] = biological target: Concanavalin-A (Canavalia ensiformis) (UniProt P02866); assay: compounds binding concanavalin A lectin – biochemical, small-molecule microarray, Alexa647 label, 635 nm, artefact control for SMM control protein annotation, primary screen (AID 1127); conditions: ConA-A647 binding fluorescence, higher = more signal;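 further: z combines 667 nm emission intensity with signal-to-noise across three replicate slides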
[11] = compounds binding Alexa647 anti-His antibody – biochemical, small-molecule microarray, 635 nm fluorescence, artefact control for SMM control protein annotation, primary screen (AID 1128); conditions: higher = more signal;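 further: score merges feature fluorescence with signal-to-noise for each printed compound spot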
[12] = test system: Human papillomavirus type 1a E7 protein (residues 1-88); assay: HPV1a E7 small-molecule binders, primary screen, biochemical, small-molecule microarray, residues 1-88, 635 nm (AID 1129); conditions: small-molecule microarray binding, fluorescence 635 nm; higher = more signal
[13] = biological target: Focal adhesion kinase 1 (Homo sapiens) (UniProt Q05397); assay: PTK2 protein binding on printed compound slides – biochemical, small-molecule microarray, 635/667 nm fluorescence, BSA, DTT, primary screen (AID 1130); conditions: 635 nm fluorescence, higher = more signal;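 further: composite of spot emission at 667 nm and signal to noise over triplicate slides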
[14] = test system: Fibrinogen (Alexa647-labelled); assay: Alexa647-fibrinogen binding to printed small molecules – biochemical, small-molecule microarray, 635/667 nm fluorescence, artefact control for SMM control-protein annotation, profiling panel (AID 1131); conditions: fibrinogen-A647 binding fluorescence, higher = more signal;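 further: z-score merges 667 nm fluorescence with per-spot signal-to-noise over triplicate slides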
[15] = biological target: Follistatin (Homo sapiens) (UniProt P19883); assay: FST protein binding to printed compounds – biochemical, small-molecule microarray, 635/667 nm fluorescence, primary screen (AID 1132); conditions: 635 nm fluorescence, higher = more signal
[16] = biological target: Fibroblast growth factor 2 (Homo sapiens) (UniProt P09038); assay: basic fibroblast growth factor binding to printed compounds – biochemical, small-molecule microarray, 635/667 nm fluorescence, primary screen (AID 1133); conditions: FGF2, fluorescence 635/667, higher = more signal
[17] = JC-1 mitochondrial potential readout, lung cancer cells – cell-based, A549, JC-1 fluorescence, basal, 24 h, 100 nL, profiling panel (AID 1138); conditions: higher = more signal;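 further: A549 lung adenocarcinoma cells under basal conditions with no added stimulus; test concentration not given here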
[18] = test system: Lefty1; assay: Lefty1 protein binding to printed compounds – biochemical, small-molecule microarray, 635/667 nm fluorescence, primary screen (AID 1139); conditions: fluorescence 635/667, higher = more signal
[19] = test system: wheat germ agglutinin (Triticum aestivum), Alexa647-labelled; assay: Alexa647-WGA lectin binding to printed small molecules – biochemical, small-molecule microarray, 635/667 nm fluorescence, artefact control for SMM control-protein annotation, profiling panel (AID 1140); conditions: WGA-A647 binding, 635 nm fluorescence, higher = more signal;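 further: score merges 667 nm feature emission with signal to noise over triplicate slides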
[20] = biological target: Luciferin 4-monooxygenase (Photinus pyralis) (UniProt P08659); assay: inhibition of purified Photinus pyralis luciferase – biochemical, luminescence, purified enzyme, 2006 set, primary screen (AID 1141); conditions: purified firefly luciferase, SteadyGlo luminescence, 30 min; higher = more signal, called active from +8 up or from −8 down;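 further: cell-free assay with purified firefly luciferase at 100 ng per well in PBS; test concentration not given here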
Luciferin 4-monooxygenase (Photinus pyralis), sequence (P08659 whole entry, looked up): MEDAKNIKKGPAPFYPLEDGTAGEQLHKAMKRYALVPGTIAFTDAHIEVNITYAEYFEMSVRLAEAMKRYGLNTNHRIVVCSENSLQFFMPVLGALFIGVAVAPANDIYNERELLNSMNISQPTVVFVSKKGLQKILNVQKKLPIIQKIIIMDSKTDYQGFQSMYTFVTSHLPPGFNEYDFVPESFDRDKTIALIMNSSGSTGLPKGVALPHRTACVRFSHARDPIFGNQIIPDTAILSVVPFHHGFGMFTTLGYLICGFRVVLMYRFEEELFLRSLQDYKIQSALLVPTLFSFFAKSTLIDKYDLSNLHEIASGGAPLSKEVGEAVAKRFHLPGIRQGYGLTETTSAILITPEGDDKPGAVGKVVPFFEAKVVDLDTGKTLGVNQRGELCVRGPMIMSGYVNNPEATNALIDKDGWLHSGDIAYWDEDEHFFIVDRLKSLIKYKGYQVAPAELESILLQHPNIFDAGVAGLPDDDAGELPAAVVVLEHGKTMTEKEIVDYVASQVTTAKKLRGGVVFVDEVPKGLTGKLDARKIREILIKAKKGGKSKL

Follistatin (Homo sapiens), sequence (P19883 whole entry, looked up): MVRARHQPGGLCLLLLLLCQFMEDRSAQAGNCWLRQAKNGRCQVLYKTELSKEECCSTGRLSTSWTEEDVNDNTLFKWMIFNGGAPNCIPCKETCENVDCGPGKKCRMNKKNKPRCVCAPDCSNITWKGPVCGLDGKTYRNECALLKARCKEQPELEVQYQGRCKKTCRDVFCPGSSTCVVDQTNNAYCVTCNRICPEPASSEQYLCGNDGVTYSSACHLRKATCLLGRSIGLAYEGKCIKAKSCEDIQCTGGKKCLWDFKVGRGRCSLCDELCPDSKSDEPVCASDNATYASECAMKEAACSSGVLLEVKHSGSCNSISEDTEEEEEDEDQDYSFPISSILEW
Concanavalin-A (Canavalia ensiformis), sequence (P02866 whole entry, looked up): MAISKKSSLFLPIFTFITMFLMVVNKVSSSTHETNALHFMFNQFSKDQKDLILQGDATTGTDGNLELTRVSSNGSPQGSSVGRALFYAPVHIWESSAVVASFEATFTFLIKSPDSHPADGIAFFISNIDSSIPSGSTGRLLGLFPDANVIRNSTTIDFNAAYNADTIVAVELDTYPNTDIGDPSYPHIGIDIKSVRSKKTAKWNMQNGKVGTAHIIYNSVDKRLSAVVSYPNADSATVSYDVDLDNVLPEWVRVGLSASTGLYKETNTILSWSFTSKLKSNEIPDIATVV
Fibroblast growth factor 2 (Homo sapiens), sequence (P09038 whole entry, looked up): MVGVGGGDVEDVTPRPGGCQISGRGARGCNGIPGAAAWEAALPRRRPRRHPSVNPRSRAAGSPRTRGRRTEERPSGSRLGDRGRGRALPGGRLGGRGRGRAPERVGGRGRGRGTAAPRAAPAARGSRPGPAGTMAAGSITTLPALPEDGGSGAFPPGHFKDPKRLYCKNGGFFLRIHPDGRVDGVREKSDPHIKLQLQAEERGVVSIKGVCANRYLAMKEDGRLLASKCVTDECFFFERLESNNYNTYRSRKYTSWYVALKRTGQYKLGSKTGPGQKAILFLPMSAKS
Albumin (Bos taurus), sequence (P02769 whole entry, looked up): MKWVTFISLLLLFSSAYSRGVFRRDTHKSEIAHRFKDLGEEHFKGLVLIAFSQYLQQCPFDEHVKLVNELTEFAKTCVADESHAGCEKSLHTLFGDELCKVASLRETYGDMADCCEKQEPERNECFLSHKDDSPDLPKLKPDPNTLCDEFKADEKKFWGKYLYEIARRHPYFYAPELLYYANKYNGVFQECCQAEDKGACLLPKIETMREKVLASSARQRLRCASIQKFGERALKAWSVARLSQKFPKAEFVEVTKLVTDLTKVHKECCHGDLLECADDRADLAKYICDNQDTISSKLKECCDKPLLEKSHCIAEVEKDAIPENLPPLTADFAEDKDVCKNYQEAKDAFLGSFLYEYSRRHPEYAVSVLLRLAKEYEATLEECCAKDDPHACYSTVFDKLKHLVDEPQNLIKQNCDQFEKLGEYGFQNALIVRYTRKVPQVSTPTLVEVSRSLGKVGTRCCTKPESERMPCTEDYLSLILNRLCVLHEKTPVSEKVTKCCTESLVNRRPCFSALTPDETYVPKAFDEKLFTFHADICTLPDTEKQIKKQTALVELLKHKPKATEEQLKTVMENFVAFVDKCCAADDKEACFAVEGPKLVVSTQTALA
Focal adhesion kinase 1 (Homo sapiens), sequence (Q05397 whole entry, looked up): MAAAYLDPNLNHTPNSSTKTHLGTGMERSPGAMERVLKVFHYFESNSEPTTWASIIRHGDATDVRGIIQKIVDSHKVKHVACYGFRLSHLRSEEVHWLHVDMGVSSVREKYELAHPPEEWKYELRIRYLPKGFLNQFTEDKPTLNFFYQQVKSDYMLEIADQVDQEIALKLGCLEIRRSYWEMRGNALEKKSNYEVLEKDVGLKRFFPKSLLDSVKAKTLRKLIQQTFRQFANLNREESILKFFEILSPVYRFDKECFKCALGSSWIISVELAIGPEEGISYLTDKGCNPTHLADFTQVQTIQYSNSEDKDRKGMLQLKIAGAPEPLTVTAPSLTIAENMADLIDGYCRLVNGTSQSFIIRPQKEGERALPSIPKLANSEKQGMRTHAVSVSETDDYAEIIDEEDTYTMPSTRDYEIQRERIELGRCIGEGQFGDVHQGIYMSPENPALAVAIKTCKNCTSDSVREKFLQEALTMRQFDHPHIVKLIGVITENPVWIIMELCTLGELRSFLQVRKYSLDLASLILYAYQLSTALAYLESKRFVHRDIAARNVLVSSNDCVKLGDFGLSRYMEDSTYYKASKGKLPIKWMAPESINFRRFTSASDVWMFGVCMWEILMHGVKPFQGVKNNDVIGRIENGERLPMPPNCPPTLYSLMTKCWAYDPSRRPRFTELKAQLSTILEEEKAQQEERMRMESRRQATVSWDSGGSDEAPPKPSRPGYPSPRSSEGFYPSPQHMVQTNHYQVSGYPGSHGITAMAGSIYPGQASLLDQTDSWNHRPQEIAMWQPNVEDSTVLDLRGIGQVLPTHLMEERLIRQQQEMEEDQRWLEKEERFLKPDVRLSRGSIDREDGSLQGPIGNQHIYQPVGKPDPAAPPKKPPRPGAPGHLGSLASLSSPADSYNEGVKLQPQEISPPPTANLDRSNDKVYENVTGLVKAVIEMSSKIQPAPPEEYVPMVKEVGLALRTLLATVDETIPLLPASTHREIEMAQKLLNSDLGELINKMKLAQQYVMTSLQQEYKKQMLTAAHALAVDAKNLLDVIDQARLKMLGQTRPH

Compound | composite z-score [1] | composite Z-score [2] | composite z-score [3] | composite z-score [4] | composite z-score [5] | composite z-score [6] | composite z-score [7] | composite z-score [8] | composite z-score [9] | composite z-score [10] | composite z-score [11] | composite z-score [12] | composite z-score [13] | composite z-score [14] | composite z-score [15] | composite z-score [16] | z-score [17] | composite z-score [18] | composite z-score [19] | z-score [20]
NCCCCCNC(=O)[C@@H]1C[C@@H]2C(=O)N[C@@H](Cc3ccccc3)C(=O)N2[C@@H]1c1ccc(O)cc1 | 0.507 | 0.839 (inactive) | -0.0716 | -0.108 | 0.231 | 2.21 | -0.304 | 1.24 | -0.129 | 0.968 | 1.85 | 0.958 | 0.255 | 0.89 | 1.28 | 0.871 | 0.972 | 0.865 | 0.86 | -0.365 (inactive)
Oc1ccc2cc[n+](Cc3sc4ccccc4c3Cl)cc2c1 | -0.49 | 0.598 (inactive) | 0.0854 | -0.0694 | 0.888 | 2.88 | 1.07 | -0.702 | 0.617 | 0.376 | -0.146 | -0.537 | 0.703 | -0.462 | 1.33 | 0.567 | -0.832 | 0.506 | 1.14 | -0.226 (inactive)
Cc1ccccc1C(O)C1C=CC2C(=O)N(c3ccccc3)C(=O)C2N1Nc1ccc(C(C)C)cc1 (stereo not given) | 0.868 | 0.403 (inactive) | 0.344 | -0.0983 | 0.304 | 2.1 | 0.68 | 1.15 | -0.219 | 1.15 | 0.0147 | 1.14 | 0.655 | 0.997 | 1.02 | -0.144 | -0.504 | 0.383 | 0.882 | -0.263 (inactive)
O=C1C2C=CC(C(O)c3cccc4ccccc34)N(Nc3ccccc3F)C2C(=O)N1c1ccccc1 (stereo not given) | 0.799 | 0.791 (inactive) | 0.614 | 0.0007 | 0.728 | 2.76 | 0.491 | 1.29 | -0.539 | 1.09 | 1.22 | 1.25 | 0.792 | 1 | 0.829 | -0.276 | -0.968 | 0.345 | 1.4 | 1.24 (inactive)
CCC(CC)C(O)C1C=CC2C(=O)NC(=O)C2N1Nc1ccc(Cl)cc1Cl (stereo not given) | 0.869 | 0.818 (inactive) | 0.237 | 0.0333 | 0.654 | 2.18 | 1.02 | 0.887 | -0.381 | 1.06 | 1.66 | 1.18 | 0.383 | 0.952 | 1.14 | -0.0832 | -0.00434 | 0.359 | 0.788 | -0.533 (inactive)
CCCCC(CC)C(O)C1C=CC2C(=O)N(Cc3ccccc3)C(=O)C2N1n1cnnc1 (stereo not given) | 0.0178 | 0.0835 (inactive) | 0.0116 | -0.126 | 0.424 | 0.262 | -0.192 | 0.26 | -0.353 | 0.273 | 0.544 | 0.541 | 1.57 | 0.107 | 0.539 | -0.504 | -0.423 | 0.0981 | 0.616 | 0.758 (inactive)
O=C1OCCC/C=C\[C@H]2OC34C=CCN(Cc5ccccc5)C(=O)[C@H]3N(CCCO)C(=O)[C@@H]4C12 (stereo not given in full) | -0.937 | 0.581 (inactive) | -0.327 | -0.104 | 0.948 | -0.861 | 1.59 | -0.374 | -1.79 | -1.53 | -0.14 | -0.496 | -0.66 | -1.64 | -1.29 | -1.08 | 1.26 | -1.28 | -0.443 | -1.26 (inactive)
CC(C)C[C@@H]1NC(=O)[C@H](C(C)C)NC(=O)[C@@]23C(=O)N[C@@H](Cc4ccccc4)C2[C@H](C)[C@@]2(C)O[C@H]2C3/C=C/CC/C=C/CNC1=O (stereo not given in full) | 0.371 | 0.131 (inactive) | 0.0694 | -0.126 | 0.532 | 1.28 | -0.0375 | 1.29 | 0.806 | 0.271 | 0.65 | 0.466 | 0.262 | 0.972 | 1.29 | 1.53 | 0.276 | 1.15 | 0.229 | -0.219 (inactive)
CN(C)C(=O)[C@@]1(CCS(=O)(=O)c2ccccc2)COC(c2ccc(OCCCO)cc2)=N1 | 0.401 | 0.319 (inactive) | 0.125 | -0.0406 | 0.813 | 2.28 | 0.441 | 0.203 | -0.466 | 0.469 | 1.45 | 1.24 | 0.119 | 0.993 | 0.66 | -0.0861 | -0.572 | -0.589 | 0.93 | -0.446 (inactive)
CCCCCCc1nc(-c2ccc(OC)nc2)cc2c1[Si](C(C)C)(C(C)C)O[C@H]2c1ccccc1 | -0.807 | 0.131 (inactive) | -0.0864 | -0.166 | -0.0224 | 0.0277 | -0.08 | -0.187 | 1.12 | 0.0837 | -0.133 | -0.484 | 0.0202 | -0.51 | 0.885 | 0.896 | -0.959 | 1.44 | 0.211 | 0.974 (inactive)
Cc1ccc(N2C(=O)c3ccccc3[C@@H](C(=O)NC3CC3)[C@@H]2c2ccc(CO)cc2)nc1 | -0.301 | -0.648 (inactive) | -0.481 | -0.165 | 0.677 | -0.663 | 0.653 | -2.27 | -1.97 | -0.616 | 0.442 | -0.372 | -1.29 | -3.9 | -0.71 | 0.392 | -0.487 | -1.79 | -0.0414 | 0.309 (inactive)
